Source: PubChem BioAssay (National Center for Advancing Translational Sciences (NCATS))
Most compounds without a hit are left out; they make up all but 0.47% or so of the library.
UDG counter: UDG inhibition counter-screen; FRET deamination/UDG coupled assay, UDG read, 4 h; Potency, µM (titrated, usually from 115 µM), for the others: top-dose activity change, negative = inhibition, actives largely listed as inhibitors; actives 0.14% (n = 91,000); AID 1347430; further: nearly all actives have a fitted effect of over 65% in size
AID inhibitor: inhibitors of human activation induced cytidine deaminase. Q9GZX7. AID deamination FRET fluorescence, UDG-coupled, 4 h. Potency, µM (highest dose often 115 µM), most hits filed as inhibitors. actives 0.32% (n = 91,000). AID 1347428; further: nearly all actives have a fitted effect of over 25% in size
Target sequence (Q9GZX7 whole entry, looked up): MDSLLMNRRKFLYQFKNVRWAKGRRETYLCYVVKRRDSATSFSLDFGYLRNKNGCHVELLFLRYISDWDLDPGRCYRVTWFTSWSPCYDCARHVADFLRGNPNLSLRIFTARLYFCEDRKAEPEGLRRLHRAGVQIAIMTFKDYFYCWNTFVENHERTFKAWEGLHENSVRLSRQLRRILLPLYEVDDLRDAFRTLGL
* hit, by the source's call; i = inactive; ? = inconclusive; [ ] = dose if it differs, or a comment. The call rests on the fitted dose curve; in most records, active means well fitted curve in the direction sought with a large enough effect; inconclusive means small, poorly fitted or top-dose-only effect, or another doubt; inactive means no such curve, though single readings can be large; an effect the other way counts as inactive or inconclusive. On the % scale 0 is the no-effect control and ±100 the full control effect; potency means the concentration at half of the fitted maximal effect.

SMILES	UDG counter	AID inhibitor
Cc1ccc(Cl)cc1N1CCN(C(=O)C2CCN(Cc3nc(-c4ccc(Cl)cc4)oc3C)CC2)CC1	89µM*	?
CC(CNC(=O)c1sc2ncccc2c1-n1cccc1)c1ccccc1 (centres undefined)	-17%	79µM*
CC(C)c1ccc(OCC(=O)Nc2cc(-c3nc4ncccc4o3)ccc2Cl)cc1	1%	i
CCOc1ccc(CNS(=O)(=O)c2ccc(-c3coc(C)n3)cc2)cc1	1%	i
O=C(CCCCn1c(=O)c2ccccc2n(CC(=O)Nc2ccc(F)cc2F)c1=O)NCc1ccccc1Cl	-7%	i
COc1ccc(NC(=O)CSc2nc3ccccc3nc2N2CCOCC2)c(OC)c1	-8%	?
Cc1cccc(N(C)C(=O)Cc2c(C(=O)O)[nH]c3ccccc23)c1	-2%	i
Cc1ccc(Cl)cc1N1CCN(CCCNC(=O)c2ccc3nc(N4CCCCC4)sc3c2)CC1	-4%	?
COc1ccccc1C(=O)Nc1ccc(C(=O)OCc2cc(=O)n3nc(C4CC4)sc3n2)cc1	-10%	i
Cn1c(CC(=O)Nc2ccccc2)nnc1SCC(=O)NC12CC3CC(CC(C3)C1)C2	8%	i
O=C1Cc2cc(S(=O)(=O)N3CCCCC3)cc3c2N1CCC3	89µM*	?
NNCCc1ccccc1	32µM*	45µM*
Fc1ccccc1Cn1c(-c2ccccc2)nc2ccccc21	?	45µM*
Cc1nc2nc(NC(=O)c3ccc(C(C)(C)C)cc3)[nH]n2c(=O)c1Cl	5%	32µM*
COc1ccc(N2CCN(C(=O)C3CCN(Cc4nc(-c5ccc(Cl)cc5)oc4C)CC3)CC2)cc1	-7%	i
CC(=O)N1N=C(c2ccc(C)cc2)CC1c1cn(-c2ccccc2)nc1-c1cccs1 (centres undefined)	-6%	i
CCOC(=O)c1cccc(NC(=O)Cn2nc3c(cc2=O)CCCC3)c1	-2%	i
Cc1cc(C)c2c(-n3cccc3)c(C(=O)NCC(C)c3ccccc3)sc2n1 (centres undefined)	-10%	?
Cc1ccc(C)c(N2CCN(C(=O)Cn3nc(Cc4cccnc4)c4ccccc4c3=O)CC2)c1	-6%[57.5 µM]	71µM*
CCCCN(C)c1ccc(-c2n[nH]c(=O)c3ccccc23)cc1[N+](=O)[O-]	89µM*	i
CCn1cc(C(=O)NCCc2ccc(OC)c(OC)c2)c(=O)c2cc(S(=O)(=O)N3CCCCCC3)ccc21	-15%	i
COc1cc(OC)c(N(C)C(=O)c2nn(C)c3c2CSc2ccccc2-3)cc1Cl	-17%[57.5 µM]	45µM*
O=C(C1=C(c2ccccc2)SCCO1)N(Cc1ccccc1)C1CCS(=O)(=O)C1 (centres undefined)	-6%	i
O=C1CC(c2cccc(F)c2)c2c(n3ncnc3[nH]c2=O)N1 (centres undefined)	1%	i
CC(C)(Sc1ccc(CCN(CCCCC2CCCCC2)C(=O)NC2CCCCC2)cc1)C(=O)O	0%	89µM*
SMILES	UDG counter	AID inhibitor
Cc1ccn2c(Nc3ccccc3)c(-c3c[nH]c4ccccc34)nc2c1	6%	i
COc1ccc(CNC(=O)c2cc3cc4cc(OC)ccc4nc3o2)cc1	2%	i
CCOc1ccc(CNC(=O)c2ccc3c(c2)nc2n3CCCCC2)cc1	10%	i
Cc1ccc(CNC(=O)CCc2nc3cccnc3n2Cc2ccccc2)cc1	-4%	i
CN1C(=O)Cc2cc(S(=O)(=O)CCC(=O)N3CCN(c4ccccc4F)CC3)ccc21	?	i
CCn1cc2nc(SCc3ccc(F)cc3)n(CCc3ccccc3)c(=O)c2n1	-14%	35µM*
Cc1ccc2occ(CC(=O)Nc3c(C)cccc3C)c2c1	-1%	i
CCc1ccccc1N(C)C(=O)c1nn(C)c2c1CSc1ccccc1-2	-4%[57.5 µM]	?
Cc1ccc(NC(=O)Cc2nnc(SCC(=O)NC34CC5CC(CC(C5)C3)C4)n2C)cc1C	89µM*	i
O=C(Cn1nc(N2CCN(c3ccccc3)CC2)ccc1=O)Nc1ccc(F)cc1F	-17%[57.5 µM]	i
CC(C)Cn1c(-c2csnn2)nc2c1c(=O)[nH]c(=O)n2CC(C)C	-11%	i
COc1ccc(-c2cc(-c3ccccc3)nc(SCC(=O)Nc3ccccc3C)c2C#N)cc1	-11%	i
NNc1ccc(S(=O)(=O)c2ccc(NN)cc2)cc1	-17%	i
COc1ccc(Nc2nc(NCCO)c3nccnc3n2)cc1	1%	i
